LMNA splice mod = modulators of lamin A splicing; HeLa LMNA splicing GFP/RFP minigene ratio, 48 h; Potency, µM (series often up to 46.1 µM), for the others: at the highest dose ratio change, negative = inhibition, usual class: inhibitors; 200,000 compounds, 0.01% hits; AID 1487; active = well fitted inhibition curve with a large enough effect in the signal ratio, with a control signal flat, not every such curve was filed as active; inconclusive = small, poorly fitted or top-dose-only effect, or effect the other way, or a change in a side signal; the % refers to the signal ratio
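S3 HeLa stable clones carrying a lamin A-EGFP splicing minigene plus DsRed2 were seeded at 600 cells/well in Opti-MEM with 2% FBS, pin-dosed and incubated 48 h at 37°C. Acumen cytometry (488 nm) gave the GFP/RFP total-intensity ratio.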
IMPase Li inh = IMPase inhibition in cells with lithium potentiation | Potency, µM (highest dose often 59.4 µM), without a hit: at the highest dose activity, negative = IMPase inhibition, actives largely listed as inhibitors | 210,000 compounds, 0.35% hits | CHO-M1 cells, IP1 TR-FRET (IP-One), carbachol + lithium; active = well fitted curve in the direction sought with a large enough effect; inconclusive = small, poorly fitted or top-dose-only effect, or another doubt; inactive = no such curve, though single readings can be large; an effect the other way counts as inactive or inconclusive;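 also: IP1 builds up when IMPase is blocked and the TR-FRET signal falls; plate controls were basal vehicle for no effect and high inhibitor control for full effect; nearly all actives have a fitted effect of over 50% in size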
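Test compounds were applied to CHO-M1 cells previously cultured for 16–30 h at 2000 per well. A small lithium amount accompanied them; after 30 min at 37C, IP1 was quantified by TR-FRET.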
ALDH1A1 inh = inhibitors of human aldehyde dehydrogenase 1A1; Potency, µM (highest dose often 75.3 µM), without a hit: top-dose activity, negative = inhibition, actives largely listed as inhibitors; Purified ALDH1A1, NADH fluorescence, propionaldehyde substrate; AID 1030; 220,000 compounds, 7.3% hits; P00352;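 also: plate controls were no enzyme wells and a reference inhibitor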
Target sequence (P00352 whole entry, looked up): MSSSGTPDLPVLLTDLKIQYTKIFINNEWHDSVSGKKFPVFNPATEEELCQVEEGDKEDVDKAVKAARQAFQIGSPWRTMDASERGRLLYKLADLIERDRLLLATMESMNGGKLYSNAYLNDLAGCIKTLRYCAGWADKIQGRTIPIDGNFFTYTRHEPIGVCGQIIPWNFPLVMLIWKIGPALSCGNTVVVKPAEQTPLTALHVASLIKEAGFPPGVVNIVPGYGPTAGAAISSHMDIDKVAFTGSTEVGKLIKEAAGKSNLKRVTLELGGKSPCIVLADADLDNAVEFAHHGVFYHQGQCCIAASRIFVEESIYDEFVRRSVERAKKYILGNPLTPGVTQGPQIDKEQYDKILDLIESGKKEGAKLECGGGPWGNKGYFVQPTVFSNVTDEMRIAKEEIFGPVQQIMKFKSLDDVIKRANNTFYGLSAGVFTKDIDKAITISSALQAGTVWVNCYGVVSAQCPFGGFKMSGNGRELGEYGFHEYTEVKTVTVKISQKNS
HPGD block = blocks human HPGD enzyme activity; P15428; Potency, µM, for the others: top-dose activity change, negative = inhibition, hits mostly inhibitors; 150,000 compounds, 4.3% hits; purified HPGD, NADH fluorescence kinetic, PGE2 substrate
Target sequence (P15428 whole entry, looked up): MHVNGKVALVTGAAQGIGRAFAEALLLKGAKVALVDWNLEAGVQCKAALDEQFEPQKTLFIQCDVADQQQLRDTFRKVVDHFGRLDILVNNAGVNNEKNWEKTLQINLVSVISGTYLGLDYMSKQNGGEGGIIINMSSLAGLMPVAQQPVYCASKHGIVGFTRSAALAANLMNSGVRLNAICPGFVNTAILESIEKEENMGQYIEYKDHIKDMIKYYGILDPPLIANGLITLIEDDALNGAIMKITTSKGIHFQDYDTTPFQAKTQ
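20 nM HPGD preincubated 15 min at room temperature with compound in 50 mM Tris-HCl pH 8, 0.01% Tween 20. Started with 1 mM NAD+ and 30 uM prostaglandin E2; NADH fluorescence (360/450 nm) read 5 times over 30-s intervals, last minus first.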
KinaseGlo FLuc = counter-screen: inhibitors of Kinase-Glo firefly luciferase; Q27757; Kinase-Glo luciferase, ATP luminescence, 8 min; Potency, µM (titrated, usually from 38.3 µM), without a hit: at the top dose activity change, negative = inhibition, actives largely listed as inhibitors; 200,000 compounds, 0.28% hits; AID 1379; active = well fitted curve in the direction sought with a large enough effect; inconclusive = small, poorly fitted or top-dose-only effect, or another doubt; inactive = no such curve, though single readings can be large; an effect the other way counts as inactive or inconclusive; also: nearly all actives have a fitted effect of over 60% in size
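Compounds were added to a substrate mix at pH 7.2 (50 mM imidazole, 10 uM ATP, within the enzyme's linear range), followed by Kinase-Glo detection reagent; luminescence was measured after 8 minutes at ambient temperature.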
An asterisk follows results filed as active; ? = inconclusive; . = not tested or not shown; [ ] = another dose, or the depositor's remark. This is a sample that favours compounds with a hit; in the whole collection about 9% have one here. Unless noted, calls follow the shape of the dose curve; as a rule, active = well fitted inhibition curve with a large enough effect (not every such curve was filed as active); inconclusive = small, poorly fitted or top-dose-only effect, or another doubt; inactive = no such curve, though single readings can be large or run the other way. Unless noted, % is scaled to controls: 0 for no effect and ±100 for the full control effect; potency is read from the fitted curve at half-maximal effect.

SMILES | LMNA splice mod | IMPase Li inh | ALDH1A1 inh | HPGD block | KinaseGlo FLuc
S=C(NCCCn1ccnc1)Nc1cccc(Cl)c1 | . | 3.7% | ? | . | 1.2%
COc1ccc(N2C(=O)CSC23CCCCC3)cc1 | -9.5% | 13.0% | 14.1µM* | -15.7% | 1.0%
COc1ccc(C(=O)NCCSC2CCCCC2)cc1 | 4.2% | 2.7% | 3.55µM* | -0.9% | -1.3%
O=C1CNC(=O)/C1=C/c1ccc(O)cc1 | 4.4% | 20.0%[38.3 µM] | 31.6µM* | ? | -22.8%
Nc1ccc(-c2nc3cc(N)ccc3s2)cc1 | -7.3%[46 µM] | -17.0% | ? | . | -17.4%
Cc1cccc(N2C(=O)CC(N3CCN(Cc4ccc5c(c4)OCO5)CC3)C2=O)c1 (centres undefined) | 0.1% | 5.4%[38.3 µM] | 22.4µM* | -1.1% | -0.3%
CCNc1ccc(S(=O)(=O)N(C)C)cc1NCC(=O)Nc1ccccc1F | -8.7% | 2.1% | 20µM* | -0.2% | 1.4%
Cc1ccc(CNC(=O)Cc2cccs2)cc1 | 7.8% | 14.5%[38.3 µM] | 5.2% | 15.8µM* | -2.6%
CN(C(=O)c1ccccc1C(=O)OCC(=O)NCc1cccs1)C1CCCCC1 | 21.7%[46 µM] | 0.0% | -12.3% | . | -3.5%
COCCCNC(=O)CN(c1cc(Cl)ccc1OC)S(C)(=O)=O | . | -2.0% | -1.1% | . | -1.3%
Cc1ccc(N=Cc2cc(C)n(C3CCCC3)c2C)cc1 | 6.9% | -11.0%[38.3 µM] | 8.91µM* | -18.6% | 0.6%
CCCOc1ccc(N2C(=O)CC(NCCc3ccc(S(N)(=O)=O)cc3)C2=O)cc1 (centres undefined) | 14.2% | -3.7%[38.3 µM] | 7.94µM* | -6.4% | 1.0%
COc1ccccc1NC(=O)Cn1c(=O)n2nc(C)nc2c2ccccc21 | -1.1% | -10.4%[38.3 µM] | 20µM* | -15.6% | 15.2%
On1c2c(c3c4nonc4ccc31)CCCC2 | -2.6% | 9.2% | 31.6µM* | 15.8µM* | 0.2%
CN(CC(=O)Nc1ccc(N2CCOCC2)cc1)Cc1cc(=O)n2ccsc2n1 | 4.7%[9.22 µM] | -12.5% | ? | . | -0.3%
COc1ccc(-c2oc3c(OC)c(OC)c(OC)c(O)c3c(=O)c2OC)cc1OC | . | 0.3% | -8.1% | . | .
CC(=O)OCC(=O)N1CCN(c2ccc([N+](=O)[O-])cc2)CC1 | -2.2% | -8.6% | ? | -8.1% | 3.2%
CCOC(=O)CSc1nc2cc(C(=O)N3CCCC3)ccc2c(=O)n1Cc1ccccc1 | -3.0% | 23.4%[38.3 µM] | 25.1µM* | -4.9% | -4.1%
Cc1ccc(-n2sc3ccccc3c2=O)cc1S(=O)(=O)N1CCCCC1 | ? | 9.4%[38.3 µM] | 2.24µM* | 1µM* | 0.1%
CC1CN(C(=O)/C=C/c2ccc3c(c2)OCO3)CC(C)O1 (centres undefined) | 2.4% | 11.7% | ? | ? | -3.3%
Cc1ccccc1OCCOc1ccccc1C=C(C#N)C#N | ? | 6.9% | 3.55µM* | -13.4% | 0.5%
Cc1cc(=O)[nH]c(N=N/C(=N/Nc2ccc(O)cc2)c2ccccc2)n1 | -5.7% | 120.6%[38.3 µM] | 14.1µM* | 31.6µM* | 7.94µM*
Cc1ccc(NC(=O)NCc2c(C)nn(C)c2C)cc1Cl | -3.9%[46 µM] | 5.4% | -3.4% | . | -1.4%
Clc1ccc(-c2nc3ccncc3[nH]2)cc1 | -9.4% | -0.1% | 11.2µM* | ? | ?
COc1ccc(C(=O)NCCSc2ccc(C)cc2)cc1 | -0.3% | 2.9% | 10µM* | -13.3% | -1.6%
SMILES | LMNA splice mod | IMPase Li inh | ALDH1A1 inh | HPGD block | KinaseGlo FLuc
COc1ccc(N2CCN(C(=O)[C@H](Cc3c[nH]c4ccccc34)NC(C)=O)CC2)cc1 | . | -1.4% | -1.9% | . | 3.2%
COc1ccc(-c2cc(CNC(=O)CN(C)Cc3ccccc3)on2)cc1 | ? | 2.3%[38.3 µM] | 4.0% | 25.1µM* | 0.0%
CCc1ccccc1NC(=O)CSc1nnc(-c2nonc2NC(C)=O)n1C | 21.1%[46 µM] | . | . | . | .
c1ccc(CNc2ccnc(-c3cccnc3)n2)cc1 | ? | 15.0% | -16.2% | . | .
O=c1c2c3c(sc2ncn1/N=C/c1ccc([N+](=O)[O-])o1)CCCC3 | 149.9% | 12.9%[38.3 µM] | 0.199µM* | -15.6% | -0.6%
CCNC(=O)c1ccccc1SCC(=O)Nc1ccc(F)cc1 | . | 19.3% | 0.5% | . | 1.7%
COc1cc(C(=O)NC2CCN(Cc3nnnn3Cc3cccs3)CC2)cc(OC)c1OC | -4.8% | 46.0%[38.3 µM] | 8.91µM* | -7.5% | 1.6%
Cc1ccc(S(=O)(=O)/N=C2/NC(=O)/C(=C/c3ccccc3)S2)cc1 | . | 10.7% | ? | . | 4.3%
COc1ccc(Oc2ncc3nc(CCc4ccccc4)c(=O)n(C)c3n2)cc1 | . | 16.3% | ? | -5.3% | -1.3%
COc1ccc(N2CCN(C(=O)c3cc(NS(=O)(=O)c4ccc(F)cc4)ccn3)CC2)cc1 | 4.1%[46 µM] | . | . | . | .
O=C(NC(=S)N(Cc1ccccc1)Cc1ccccc1)c1ccccc1F | -8.9% | -2.0%[38.3 µM] | -15.3% | -1.3% | -2.4%
CCC(=O)N1CCN(c2ccccc2NC(=S)NC(=O)c2cccc([N+](=O)[O-])c2)CC1 | ? | 14.1% | 14.1µM* | . | -2.5%
Cc1ccc(NC(=S)Nc2ccc3nc(-c4ccccn4)c(-c4ccccn4)nc3c2)cc1C | -1.9% | 0.6% | 17.8µM* | -25.8% | -2.0%
CCCCN(CC)C(=O)Cc1cn(C)c2ccccc12 | 6.5% | 5.8%[38.3 µM] | -5.5% | -9.4% | 15.0%
CCOC(=O)c1c(NC(C)=O)sc2c1CCCNC2=O | -1.4% | . | 12.6µM* | . | .
CCCc1nc(SCc2cccnc2)c2c(=O)n(C)c(=O)n(C)c2n1 | 5.1% | 31.5%[38.3 µM] | ? | -4.7% | -4.6%
CC12CCC(CC1=O)C2(C)C (centres undefined) | . | 13.3% | 7.08µM* | -10.2% | .
CC(=O)c1sc(N/N=C\c2ccccc2O)nc1C | ? | 14.1% | -5.7% | . | -4.8%
CC1=C(C(=O)OCc2ccccc2)C(C2CCCCC2)NC(=O)N1CCCCCC(=O)O (centres undefined) | . | -2.5% | -3.4% | -3.8% | -3.7%
Cc1cc(C)n2c(SCC(=O)Nc3ncc(C(F)(F)F)cc3Cl)nnc2n1 | 1.8% | 13.2%[38.3 µM] | 12.6µM* | -9.7% | 22.8%
CC(=O)NN1C(=O)/C(=C/c2ccc(Br)o2)SC1=S | -14.5% | 6.9%[38.3 µM] | 25.1µM* | ? | 1.0%
COc1cc2c(cc1OC)CN(C(=O)CCCN1C(=O)c3ccccc3C1=O)CC2 | -5.3% | 34.6%[38.3 µM] | ? | -11.1% | -6.9%
